# Data reported in PubChem BioAssay (EPA / NIEHS).
# Several values for one entry are separate records, joined by “and”; a condition that tells them apart may be missing. Equal values may be shown once. Records with an inconclusive call do not appear. Activity calls are given as the source filed them. Rule for the calls: active = hit-call score of the fitted dose curve at least 0.9, where 1 is the maximum; inconclusive = response in the unintended direction; inactive = score below 0.9.
# Experiments:
# [1] = tested on: rat Adrenergic, Alpha 1B Receptor (Adra1B), gene 24173; experiment: NVS_GPCR_rAdra1B: NovaScreen (NVS) G Protein-Coupled Receptor Assay for rat Adrenergic, Alpha 1B Receptor (Adra1B) (AID 2283297)
# Outline: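 Rat liver membranes, radioligand displacement with filter-based scintillation detection, 1 h incubation. Primary screen in duplicate at 25 uM; actives retested in concentration series; activity relative to DMSO.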
# [2] = molecular target: rat Adrenergic Receptor, Alpha 2 (Adra2), Non-selective Binding, Adra2a (gene 25083) (UniProt P22909); experiment: NVS_GPCR_rAdra2_NonSelective: NovaScreen (NVS) G Protein-Coupled Receptor Assay for rat Adrenergic Receptor, Alpha 2 (Adra2), Non-selective Binding (AID 2283299)
# Outline: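 Rat cortical membranes, radioligand competitive displacement read by filter-based scintillation counting 1.25 hours after dosing. Primary screen in duplicate at 25 uM; actives followed up in concentration series.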
# [3] = molecular target: rat Histamine Receptor (H3), Hrh3 (gene 85268) (UniProt Q9QYN8); experiment: NVS_GPCR_rH3: NovaScreen (NVS) G Protein-Coupled Receptor Assay for rat Histamine Receptor (H3) (AID 2283303)
# Outline: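 Rat forebrain membranes incubated 1 h with compound; radioligand displacement measured by filter-based scintillation counting. Single-concentration duplicates at 25 µM, then concentration-response up to 50 µM, relative to DMSO.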
# Adra2b (gene 24174) = Adra2b (gene 24174) (UniProt P19328); experiment: NVS_GPCR_rmAdra2B: NovaScreen (NVS) G Protein-Coupled Receptor Assay for hybird cells Adrenergic, Alpha 2B Receptor (Adra2B) (AID 2283306)
# Outline: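 Radioligand filter-binding assay on membrane proteins from neuroglioma/blastoma hybrid cells (rodent), 1 h after dosing; scintillation counting, loss of signal vs DMSO. Primary screen in duplicate at 25 uM, actives then run in concentration series.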
# [4] = NVS_IC_rCaDHPRCh_L: NovaScreen (NVS) Ion Channel Assay for rat Calcium Channel, Type L, Dihydropyridine Site (CaDHPRCh_L) (AID 2283320)
# Outline: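 Radioligand binding to dihydropyridine site on rat cortical membranes, filter-based scintillation counting, 1 h after dosing. Screened in duplicate at 25 uM; actives rerun in concentration-response up to 50 uM. Loss of signal versus DMSO baseline.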
# [5] = molecular target: Sodium channel protein type 1 subunit alpha (Rattus norvegicus) (UniProt P04774); experiment: NVS_IC_rNaCh_site2: NovaScreen (NVS) Ion Channel Assay for rat Sodium Channel, Site 2 (NaCh) (AID 2283322);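 note: hit means loss of radioligand binding signal relative to DMSO so AC50 marks displacement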
# Outline: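 Membranes: rat forebrain. Format: competitive radioligand displacement, filter separation, scintillation readout, 1 h exposure. Primary screen in duplicate at 25 uM; actives retested in concentration series.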
# [6] = molecular target: human Peripheral-type Benzodiazepine Receptor (PBR), TSPO (gene 706) (UniProt P30536); experiment: NVS_MP_hPBR: NovaScreen (NVS) Membrane Protein Assay for human Peripheral-type Benzodiazepine Receptor (PBR) (AID 2283331);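 note: hits reduce radioligand binding relative to DMSO baseline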
# Outline: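 Radioligand displacement on human colonic cell membranes, 1 h incubation; bound radioactivity by filtration and scintillation counting. Primary screen in duplicate at 25 uM single concentration, actives followed up in concentration series; loss of binding versus DMSO.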
# [7] = molecular target: rat Thyrotropin Releasing Hormone Receptor (TRH), Trhr (gene 25570) (UniProt Q01717); experiment: NVS_GPCR_rTRH: NovaScreen (NVS) G Protein-Coupled Receptor Assay for rat Thyrotropin Releasing Hormone Receptor (TRH) (AID 2283329);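 note: hit means lower bound tracer signal versus DMSO baseline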
# Outline: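 Rat forebrain membranes; radioligand displacement at TRH receptor by filter-based scintillation counting, read 4 h after dosing. Duplicate single-point screen at 25 uM, actives rerun in concentration series; loss of signal relative to DMSO.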
# [8] = molecular target: rat Vasopressin 1 Receptor (V1), Avpr1a (gene 25107) (UniProt P30560); experiment: NVS_GPCR_rV1: NovaScreen (NVS) G Protein-Coupled Receptor Assay for rat Vasopressin 1 Receptor (V1) (AID 2283316)
# Outline: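 Radioligand binding on rat liver membranes, 1.5 h incubation, filter-based scintillation counting. Single 25 uM screen in duplicate; chemicals meeting threshold (e.g. 30% inhibition) run in concentration-response up to 50 uM.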
# [9] = molecular target: rat Adrenergic Receptor, Beta (Adrb), Non-selective Binding, Adrb1 (gene 24925) (UniProt P18090); experiment: NVS_GPCR_rAdrb_NonSelective: NovaScreen (NVS) G Protein-Coupled Receptor Assay for rat Adrenergic Receptor, Beta (Adrb), Non-selective Binding (AID 2283298)
# Outline: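 Non-selective beta-adrenergic radioligand binding in rat cortical membranes, 1 h incubation, filter-based scintillation read-out. Primary screen 25 uM in duplicate; hits retested in concentration-response up to 50 uM, DMSO baseline.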
# NCBI gene 24521 = experiment: NVS_IC_rKATPCh: NovaScreen (NVS) Ion Channel Assay for rat Potassium Channel, ATP-Sensitive (KATPCh) (AID 2283319)
# Outline: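 Rat cortical membranes; radioligand binding at ATP-sensitive K channel site, filter-based scintillation counting 2 h after dosing. Single-point duplicate screen at 25 uM, hits rerun in concentration-response up to 50 uM; loss of signal versus DMSO.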
# [10] = molecular target: rat Gamma-Aminobutyric Acid Type A Receptor, Non-Selective (GABAR-NonSelective), Gabra1 (gene 29705) (UniProt P62813); experiment: NVS_LGIC_rGABAR_NonSelective: NovaScreen (NVS) Ligand-Gated Ion Channel Assay for rat Gamma-Aminobutyric Acid Type A Receptor, Non-Selective (GABAR-NonSelective) (AID 2283326)
# Outline: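 Radioligand displacement on rat whole-brain extract, 1 h, filter scintillation readout; signal loss fitted versus DMSO. Primary screen in duplicate at 25 uM; hits (e.g. ≥30% inhibition) retested in concentration-response up to 50 uM.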
# [11] = molecular target: rat Neonicotinoid receptor (NNR), Chrna7 (gene 25302) (UniProt Q05941); experiment: NVS_LGIC_rNNR_BungSens: NovaScreen (NVS) Ligand-Gated Ion Channel Assay for rat Neonicotinoid receptor (NNR) (AID 2283315)
# Outline: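 Radioligand displacement binding on rat cortical membranes, 2.5 h incubation, filtration and scintillation counting. Loss of specific binding fitted relative to DMSO.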
# [12] = molecular target: rat Somatostatin Receptor (SST), Sstr1 (gene 25033) (UniProt P28646); experiment: NVS_GPCR_rSST: NovaScreen (NVS) G Protein-Coupled Receptor Assay for rat Somatostatin Receptor (SST) (AID 2283314)
# Outline: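 Rat forebrain membranes; radioligand displacement read by filter-based scintillation counting 1 h after dosing. Primary screen in duplicate at 25 uM. Actives (e.g., 30% inhibition) were rerun as concentration-response to 50 uM max and fitted against DMSO.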
# rat Adrenergic Receptor, Alpha 2 (Adra2), Non-selective Binding, Adra2a (gene 25083), sequence (P22909 whole entry, looked up): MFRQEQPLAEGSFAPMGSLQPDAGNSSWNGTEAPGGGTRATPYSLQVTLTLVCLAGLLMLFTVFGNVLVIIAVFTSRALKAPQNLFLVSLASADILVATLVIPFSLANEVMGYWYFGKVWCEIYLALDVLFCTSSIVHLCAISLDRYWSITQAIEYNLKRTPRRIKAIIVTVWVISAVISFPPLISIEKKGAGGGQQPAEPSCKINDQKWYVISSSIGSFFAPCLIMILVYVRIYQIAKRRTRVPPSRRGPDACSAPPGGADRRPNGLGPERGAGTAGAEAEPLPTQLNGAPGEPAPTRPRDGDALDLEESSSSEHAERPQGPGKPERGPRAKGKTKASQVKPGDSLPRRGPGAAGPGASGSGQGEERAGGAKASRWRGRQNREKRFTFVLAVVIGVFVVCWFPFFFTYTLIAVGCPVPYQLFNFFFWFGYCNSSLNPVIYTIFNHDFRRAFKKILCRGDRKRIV
# human Peripheral-type Benzodiazepine Receptor (PBR), TSPO (gene 706), sequence (P30536 whole entry, looked up): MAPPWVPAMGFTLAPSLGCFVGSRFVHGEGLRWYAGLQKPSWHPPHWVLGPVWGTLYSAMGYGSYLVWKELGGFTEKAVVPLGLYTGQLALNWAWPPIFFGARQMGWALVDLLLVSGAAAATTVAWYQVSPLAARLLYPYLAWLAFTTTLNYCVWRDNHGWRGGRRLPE
# rat Thyrotropin Releasing Hormone Receptor (TRH), Trhr (gene 25570), sequence (Q01717 whole entry, looked up): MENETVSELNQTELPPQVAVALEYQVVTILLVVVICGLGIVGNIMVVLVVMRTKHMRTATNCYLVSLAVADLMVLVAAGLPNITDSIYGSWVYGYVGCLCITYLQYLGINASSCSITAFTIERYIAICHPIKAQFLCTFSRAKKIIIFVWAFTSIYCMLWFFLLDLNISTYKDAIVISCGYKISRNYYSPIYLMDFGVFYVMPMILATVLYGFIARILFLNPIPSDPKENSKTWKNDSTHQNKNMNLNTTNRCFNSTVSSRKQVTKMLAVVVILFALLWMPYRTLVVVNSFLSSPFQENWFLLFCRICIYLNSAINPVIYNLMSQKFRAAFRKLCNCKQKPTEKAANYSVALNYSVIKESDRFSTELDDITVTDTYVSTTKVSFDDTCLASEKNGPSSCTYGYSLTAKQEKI
# rat Vasopressin 1 Receptor (V1), Avpr1a (gene 25107), sequence (P30560 whole entry, looked up): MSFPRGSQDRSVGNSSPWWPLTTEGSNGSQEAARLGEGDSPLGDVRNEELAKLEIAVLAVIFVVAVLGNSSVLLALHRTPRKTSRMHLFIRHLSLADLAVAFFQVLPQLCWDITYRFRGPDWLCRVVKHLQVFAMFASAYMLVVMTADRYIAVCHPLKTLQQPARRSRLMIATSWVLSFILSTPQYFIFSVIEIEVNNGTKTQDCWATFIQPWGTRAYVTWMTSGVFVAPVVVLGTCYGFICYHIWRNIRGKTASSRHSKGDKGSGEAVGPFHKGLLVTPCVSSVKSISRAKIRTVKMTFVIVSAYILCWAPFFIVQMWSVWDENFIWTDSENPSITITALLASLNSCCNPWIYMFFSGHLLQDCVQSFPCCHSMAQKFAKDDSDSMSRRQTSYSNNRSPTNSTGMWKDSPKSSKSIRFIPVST
# rat Somatostatin Receptor (SST), Sstr1 (gene 25033), sequence (P28646 whole entry, looked up): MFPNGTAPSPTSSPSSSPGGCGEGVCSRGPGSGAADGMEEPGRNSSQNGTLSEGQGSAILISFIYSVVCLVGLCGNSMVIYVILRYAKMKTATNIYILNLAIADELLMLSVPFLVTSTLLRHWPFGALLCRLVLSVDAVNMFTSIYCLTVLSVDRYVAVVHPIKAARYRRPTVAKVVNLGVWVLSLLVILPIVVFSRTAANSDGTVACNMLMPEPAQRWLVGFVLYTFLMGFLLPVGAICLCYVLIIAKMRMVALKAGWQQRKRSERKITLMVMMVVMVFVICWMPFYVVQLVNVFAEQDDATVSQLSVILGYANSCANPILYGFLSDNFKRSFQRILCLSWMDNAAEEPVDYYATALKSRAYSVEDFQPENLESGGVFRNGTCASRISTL
# rat Neonicotinoid receptor (NNR), Chrna7 (gene 25302), sequence (Q05941 whole entry, looked up): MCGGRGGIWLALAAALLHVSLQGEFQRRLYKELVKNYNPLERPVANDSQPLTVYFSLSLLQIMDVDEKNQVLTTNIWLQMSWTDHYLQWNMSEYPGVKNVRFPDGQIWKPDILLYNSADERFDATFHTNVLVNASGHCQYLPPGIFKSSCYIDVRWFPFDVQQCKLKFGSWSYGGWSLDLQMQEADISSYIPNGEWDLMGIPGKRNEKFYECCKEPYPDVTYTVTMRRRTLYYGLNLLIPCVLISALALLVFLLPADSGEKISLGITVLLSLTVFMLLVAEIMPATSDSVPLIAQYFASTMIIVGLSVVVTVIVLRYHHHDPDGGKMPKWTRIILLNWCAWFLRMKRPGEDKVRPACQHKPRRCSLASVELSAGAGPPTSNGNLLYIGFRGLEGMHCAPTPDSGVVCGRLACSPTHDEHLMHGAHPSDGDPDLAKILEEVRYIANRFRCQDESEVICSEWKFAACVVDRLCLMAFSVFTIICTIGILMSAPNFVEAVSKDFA
# rat Gamma-Aminobutyric Acid Type A Receptor, Non-Selective (GABAR-NonSelective), Gabra1 (gene 29705), sequence (P62813 whole entry, looked up): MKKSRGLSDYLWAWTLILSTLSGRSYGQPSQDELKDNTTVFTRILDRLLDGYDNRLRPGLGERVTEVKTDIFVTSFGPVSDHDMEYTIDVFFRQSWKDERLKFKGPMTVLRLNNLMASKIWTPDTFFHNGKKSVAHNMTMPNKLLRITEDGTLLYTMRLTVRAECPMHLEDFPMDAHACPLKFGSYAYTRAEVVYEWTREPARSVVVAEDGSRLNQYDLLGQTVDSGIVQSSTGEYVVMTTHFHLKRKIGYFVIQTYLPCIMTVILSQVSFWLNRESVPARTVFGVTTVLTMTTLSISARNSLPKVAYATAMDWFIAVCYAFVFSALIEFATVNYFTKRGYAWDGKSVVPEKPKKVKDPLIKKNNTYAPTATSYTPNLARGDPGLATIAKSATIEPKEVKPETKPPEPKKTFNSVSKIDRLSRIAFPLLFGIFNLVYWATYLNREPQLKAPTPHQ
# Adra2b (gene 24174), sequence (P19328 whole entry, looked up): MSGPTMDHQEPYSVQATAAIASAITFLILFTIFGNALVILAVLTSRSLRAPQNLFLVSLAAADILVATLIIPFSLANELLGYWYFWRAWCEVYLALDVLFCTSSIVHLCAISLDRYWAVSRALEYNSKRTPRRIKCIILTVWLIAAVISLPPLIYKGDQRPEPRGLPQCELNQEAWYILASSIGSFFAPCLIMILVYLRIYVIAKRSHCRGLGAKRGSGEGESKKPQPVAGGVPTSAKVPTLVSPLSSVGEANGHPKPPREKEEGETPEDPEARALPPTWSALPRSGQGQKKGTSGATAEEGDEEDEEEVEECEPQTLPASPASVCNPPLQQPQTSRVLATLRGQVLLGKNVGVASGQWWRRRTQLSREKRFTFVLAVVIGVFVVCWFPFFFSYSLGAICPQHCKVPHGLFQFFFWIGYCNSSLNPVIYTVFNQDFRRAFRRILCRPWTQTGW
# rat Histamine Receptor (H3), Hrh3 (gene 85268), sequence (Q9QYN8 whole entry, looked up): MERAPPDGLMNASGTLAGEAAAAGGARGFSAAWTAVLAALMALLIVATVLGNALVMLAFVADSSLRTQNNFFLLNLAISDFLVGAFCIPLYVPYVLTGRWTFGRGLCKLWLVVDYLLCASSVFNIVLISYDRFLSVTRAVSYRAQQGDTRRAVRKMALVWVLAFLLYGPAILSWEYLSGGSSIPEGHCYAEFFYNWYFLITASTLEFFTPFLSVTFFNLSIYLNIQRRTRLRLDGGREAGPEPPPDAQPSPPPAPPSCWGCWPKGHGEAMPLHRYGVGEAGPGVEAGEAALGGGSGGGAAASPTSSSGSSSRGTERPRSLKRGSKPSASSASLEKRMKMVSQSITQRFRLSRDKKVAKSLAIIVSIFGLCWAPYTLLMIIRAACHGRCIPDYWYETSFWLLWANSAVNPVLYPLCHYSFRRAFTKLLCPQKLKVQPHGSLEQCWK
# rat Adrenergic Receptor, Beta (Adrb), Non-selective Binding, Adrb1 (gene 24925), sequence (P18090 whole entry, looked up): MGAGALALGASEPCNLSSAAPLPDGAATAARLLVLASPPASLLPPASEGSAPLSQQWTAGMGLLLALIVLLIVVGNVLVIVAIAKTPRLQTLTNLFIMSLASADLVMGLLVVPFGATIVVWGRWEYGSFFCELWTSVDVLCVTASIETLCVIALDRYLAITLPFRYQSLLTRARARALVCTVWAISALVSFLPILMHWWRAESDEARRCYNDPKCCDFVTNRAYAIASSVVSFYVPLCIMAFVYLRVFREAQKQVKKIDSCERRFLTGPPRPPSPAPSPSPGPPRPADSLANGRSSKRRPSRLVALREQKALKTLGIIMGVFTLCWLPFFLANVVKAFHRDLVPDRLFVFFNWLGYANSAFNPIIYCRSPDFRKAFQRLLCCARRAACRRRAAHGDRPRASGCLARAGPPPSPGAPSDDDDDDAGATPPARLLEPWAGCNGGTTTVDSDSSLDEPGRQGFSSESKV
smiles,measurement,setting,value
CCCCc1oc2ccccc2c1C(=O)c1cc(I)c(OCCN(CC)CC)c(I)c1,AC50,[1],9.13 µM (active)
same,AC50,[2],10.8 µM (active)
same,AC50,[3],6.48 µM (active)
same,AC50,Adra2b (gene 24174),11.4 µM (active)
same,AC50,[4],0.772 µM (active)
same,AC50,[5],1.67 µM (active)
same,AC50,[6],5.22 µM (active)
C/C=C/C(=O)C1=C(C)CCCC1(C)C,AC50,[6],10.8 µM (active)
COc1cc([N+](=O)[O-])ccc1N,outcome,[7],inactive
Cc1ccc(C)c(S(=O)(=O)O)c1,AC50,[7],0.194 µM (active)
CCCCCc1ccc(O)cc1,AC50,[5],1.07 µM (active)
same,AC50,[6],25 µM (active)
CCCCC(CC)C(=O)OCCOCCOCCOCCOC(=O)C(CC)CCCC (configuration not stated),AC50,[6],15.8 µM (active)
CS(=O)(=O)c1ccc([C@@H](CC2CCCC2)C(=O)Nc2cnccn2)cc1Cl,outcome,[8],inactive
same,outcome,[7],inactive
CCCCCCC(C)(C)C(=O)O,outcome,[7],inactive
COC1=CC(=O)C[C@@H](C)[C@]12Oc1c(Cl)c(OC)cc(OC)c1C2=O,AC50,[2],3.69 µM (active)
O=C(CCCN1CCC(O)(c2ccc(Cl)cc2)CC1)c1ccc(F)cc1,AC50,[9],18.2 µM (active)
same,AC50,[4],3.15 µM (active)
same,AC50,[5],0.376 µM (active)
CN(C)c1ccc(C(=C2C=CC(=[N+](C)C)C=C2)c2ccccc2)cc1,AC50,[2],8.31 µM (active) and 7.55 µM (active)
same,AC50,[5],860 nM (active) and 5.04 µM (active)
same,AC50,[6],1.29 µM (active) and 1.63 µM (active)
CCCCCCCCCCCCOS(=O)(=O)O,outcome,NCBI gene 24521,inactive
same,AC50,[10],5.96 µM (active)
O=C(O)c1cccc(C(=O)O)n1,outcome,[7],inactive
NC(=NCCCCCCN=C(N)/N=C(\N)Nc1ccc(Cl)cc1)/N=C(\N)Nc1ccc(Cl)cc1,AC50,[2],17.6 µM (active)
same,AC50,[11],38.3 µM (active)
same,outcome,[5],inactive
same,AC50,[6],10.3 µM (active)
CN(Cc1cnc2nc(N)nc(N)c2n1)c1ccc(C(=O)N[C@@H](CCC(=O)O)C(=O)O)cc1,AC50,[12],3.06 µM (active)
same,outcome,[5],inactive
same,outcome,[6],inactive
NCCN,outcome,[7],inactive
Cc1cc(C(=C2C=CC(=Nc3ccc(S(=O)(=O)O)cc3)C=C2)c2ccc(Nc3ccc(S(=O)(=O)O)cc3)cc2)cc(S(=O)(=O)O)c1N,outcome,[7],inactive
Cc1ccc(S(=O)(=O)O)cc1,AC50,[7],0.167 µM (active)
O=C(NCc1ncc(C(F)(F)F)cc1Cl)c1c(Cl)cccc1Cl,AC50,[6],0.00396 µM (active)
